Bioassay records deposited in PubChem by National Center for Advancing Translational Sciences (NCATS).
HEK293 viab: counter-screen for SNCA expression inhibitors: cell viability; HEK-293-SNCA-luc viability, GF-AFC fluorescence, 24 h; Potency, µM (series often up to 57.1 µM), for inactives: at the highest dose activity change, negative = cytotoxicity, usual class: cytotoxic; 150,000 tested, 0.12% active;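 note: potency is the fitted concentration of half-maximal effect; 0% = DMSO-treated cells and -100% = medium-only wells without cells; nearly all actives have a fitted effect of over 30% in size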
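Cytotoxicity counterscreen: after 24 h compound treatment of genome-edited SNCA-luciferase HEK-293 cells, live-cell protease substrate GF-AFC read by fluorescence after 30 min; activity scaled between DMSO (0%) and medium-only (-100%), curves Hill-fitted.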
SNCA expr inhib: reduces expression of the alpha-synuclein gene; HEK-293 SNCA-luciferase knock-in, luminescence, 24 h; Potency, µM (highest dose often 57.2 µM), for inactives: at the highest dose activity change, negative = inhibition, actives largely listed as inhibitors; 140,000 tested, 0.17% active;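 note: potency is the fitted concentration of half-maximal effect; plate controls were DMSO cells for no effect and cell-free wells for full effect; nearly all actives have a fitted effect of over 45% in size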
GPT2 inhibitor: blocks human glutamate pyruvate transaminase 2. Q8TD30. 100,000 tested, 0.25% active. Potency, µM (series often up to 57.7 µM), inactives show at the highest dose activity change, negative = inhibition, usual class: inhibitors. Recombinant GPT2, coupled pyruvate oxidase/HRP Amplex Red fluorescence; note: potency is the fitted concentration of half-maximal effect; nearly all actives have a fitted effect of over 60% in size
Target sequence (Q8TD30 whole entry, looked up): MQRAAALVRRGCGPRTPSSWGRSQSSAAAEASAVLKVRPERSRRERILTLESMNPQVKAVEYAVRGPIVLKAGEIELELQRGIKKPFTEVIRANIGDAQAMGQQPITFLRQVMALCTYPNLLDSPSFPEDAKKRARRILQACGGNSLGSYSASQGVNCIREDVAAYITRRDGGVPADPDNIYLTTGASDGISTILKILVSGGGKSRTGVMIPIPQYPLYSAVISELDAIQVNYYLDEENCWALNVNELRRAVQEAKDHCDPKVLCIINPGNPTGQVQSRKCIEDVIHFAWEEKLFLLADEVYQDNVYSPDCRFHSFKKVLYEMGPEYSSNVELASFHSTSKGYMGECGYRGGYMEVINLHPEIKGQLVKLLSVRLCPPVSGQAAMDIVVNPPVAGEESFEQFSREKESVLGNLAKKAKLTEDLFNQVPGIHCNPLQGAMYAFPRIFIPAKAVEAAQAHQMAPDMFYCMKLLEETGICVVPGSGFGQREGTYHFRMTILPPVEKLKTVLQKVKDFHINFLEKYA
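GPT2 10ng/uL, a-KG 250uM, L-Ala 2mM, HEPES pH7.5 + 0.0001% Tween; 30 min RT. Then Amplex mix (PO/HRP/ThPP), 30 min RT dark, fluorescence. AOA 50uM used as positive control.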
IP6K1 inh: IP6K1 kinase inhibition | Q92551 | IP6K1 kinase, ADP-Glo luminescence, 2 h; hits give low values | activity change, % (series mostly up to about 58 µM) | 140,000 tested, 0.81% active | AID 1645851; in the data active = activity change below about -25%
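ADP-Glo luminescence measures ADP made by human IP6K1 during a 2 h RT reaction with ATP/IP6 (mix at 1.3 mM/130 uM); top library doses 57.5 and 19.1 uM final.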
IP6K1 inh cnf: confirmation of human IP6K1 inhibitors | shares compounds with IP6K1 inh | recombinant IP6K1 kinase, ADP-Glo luminescence, 2 h | Potency, µM (series often up to 49 µM), without a hit: at the top dose activity change, negative = inhibition, hits mostly inhibitors | 1,200 tested, 13% active | AID 1645852; note: potency is the fitted concentration of half-maximal effect; nearly all actives have a fitted effect of over 65% in size
An asterisk follows results filed as active; i = inactive; ? = inconclusive; / = no result given; ! = not active in a repeat; [ ] = remark or other dose. Only some compounds are listed: those with a hit (about 1.1% of all), similar ones and a draw of the others. Unless noted, calls come from the whole dose curve; as a rule, active = well fitted curve in the direction sought with a large enough effect; inconclusive = small, poorly fitted or top-dose-only effect, or another doubt; inactive = no such curve, though single readings can be large; an effect the other way counts as inactive or inconclusive. Unless noted, % is set by controls: 0 for no effect and ±100 for the full control effect.

SMILES	HEK293 viab	SNCA expr inhib	GPT2 inhibitor	IP6K1 inh	IP6K1 inh cnf
Cc1ccc(C2Cn3nnc(C(=O)N4CCC(C(=O)NC5CCC(C)CC5)CC4)c3CO2)cc1 (stereo unspecified)	0.5%	5.2%	i	-29.8*	-10.4%
Oc1cccc(Nc2ncnc3sc4c(c23)CCCC4)c1	-24.8%	14.7%	/	-28.0*	?
COC(=O)N1CCC(C(=O)N2CCC(c3nc4ncccc4[nH]3)CC2)C1 (stereo unspecified)	2.0%	?	i	-7.1	/
NCC(=O)Nc1ccc(-n2nc(C(F)(F)F)cc2-c2ccc3c(ccc4ccccc43)c2)cc1	?	34.3%	i	-34.9*	?
CN(C)c1cc(=O)c2ccnc(-c3cccc(C(F)(F)F)c3)c2o1	10.4%[87.6 µM]	-10.7%[87.6 µM]	5.0%[88.5 µM]	-33.2*	?
CN1CCc2cc(O)c(O)cc2C(c2ccccc2)C1 (stereo unspecified)	-6.8%	-12.7%	?	/	/
O=C(NCc1cccc(C(F)(F)F)c1)C1CCN(Cc2ccccc2-c2ccccc2F)CC1	/	/	/	10.0	/
COc1cc2c(NC3CCN(C(C)C)CC3)nc(C3CCCCC3)nc2cc1OCCCN1CCCC1	?	35.8%	-7.0%	-15.9	/
COc1cc(N2C(=O)CSC23C(=O)N(C)c2ccccc23)cc(OC)c1OC (stereo unspecified)	-0.9%	2.1%	/	6.2	/
O=C(c1ccc(Cl)cc1)N1CC2(CCCN(CC3CC3)C2)Cc2ccccc21 (stereo unspecified)	-18.9%	-20.6%	-12.3%	-13.1	/
O=C(CCc1ccc(CC2CCN(C(=O)NCC3CCCO3)CC2)cc1)NCC1CC1 (stereo unspecified)	?	-15.9%	-9.6%	12.9	/
COc1ccc(CCNC(=O)CN2C(=O)COc3ccccc32)cc1OC	-21.0%	-1.3%	/	-34.3*	2.0%
O=C(c1ccc2cc[nH]c2c1)N1CCN(C(=O)c2nnn3c2COC(c2ccc(Cl)cc2)C3)CC1 (stereo unspecified)	-25.3%	-8.1%	i	-28.2*	-8.8%
O=C(NC[C@H](O)CN1CCc2ccccc2C1)c1ccnc(NC2CCC2)c1	20.6%	/	i	-11.8	/
O=c1cc(N2CCOCC2)nc2c3ccccc3ccn12	-8.2%	/	4.1%	-9.8	/
COc1ccc(N(CC(=O)NCc2ccc(C)cc2)S(=O)(=O)c2c(C)[nH]c(=O)[nH]c2=O)cc1	21.2%	90.6%	/	-25.4*	-11.7%
Cc1ccc(-c2ccc(=O)n(CCC(=O)NCCc3ccccc3)n2)cc1	0.0%	22.2%	/	-26.7*	-12.3%
COc1cccc(-c2ncc3c(n2)OCCN(c2cccc(C(F)(F)F)c2)C3=O)c1	-17.6%[87.6 µM]	-15.8%[87.6 µM]	-10.7%[88.5 µM]	-11.6	/
COc1ccc(-n2c(=O)c(C(=O)NCc3ccc4c(c3)OCO4)nc3cccnc32)cc1	-3.0%	21.7%	2.9%	-13.5	/
NC(=O)N/N=C/c1ccc([N+](=O)[O-])o1	-3.8%[23.9 µM]	-10.3%[25.6 µM]	31.6µM*!	-50.0*!	-1.1%[92.2 µM]
O=C(NCCN[S+](=O)([O-])c1cccc(C(F)(F)F)c1)c1ccc(-c2cncnc2)cc1	/	/	/	14.7	/
Cn1c(=O)c(=O)n(C)c2cc(N3CCOCC3)c(NS(=O)(=O)c3ccc(Cl)cc3)cc21	0.8%	-20.7%	/	-32.3*	-4.3%
Cc1cc(CO)c(O)c(C(=O)CC2CC(=O)NC(=O)C2)c1	-8.7%	/	1.8%	13.2	/
O=C1CO[C@H]2CN(c3ncccn3)C[C@H]2N1CC1CCCCC1	-11.8%[87.6 µM]	-8.7%[87.6 µM]	i	-26.7*	-11.6%
COc1ccc(C(OC2OC(CO)C(O)C(O)C2O)C(C)O)cc1 (stereo unspecified)	-13.1%	/	i	-2.7	/
SMILES	HEK293 viab	SNCA expr inhib	GPT2 inhibitor	IP6K1 inh	IP6K1 inh cnf
Cc1ccc(C2Cn3nnc(C(=O)N4CCC(C(=O)NC5CC5)CC4)c3CO2)cc1 (stereo unspecified)	13.6%	104.6%	i	0.0	/
O=C(NC1CCN(CCn2nc3n(c2=O)CCCC3)C1)c1ccccn1 (stereo unspecified)	/	/	/	-8.7	/
Cc1nn(-c2ccccc2)c2c1C(C(C)C)N(C1CCN(C(=O)Cc3ccccn3)CC1)C2=O (stereo unspecified)	/	/	/	5.6	/
CNC(=O)c1ccc(-c2ccc(OC)nn2)cc1Cl	/	/	/	-18.1	/
COc1ccc(CCC(=O)N2CCC3(CC2)CC(CO)N(C(=O)c2ccccc2)C3)cc1 (stereo unspecified)	2.9%	-8.3%	4.2%	14.0	/
O=C(Nc1cccc(C(F)(F)F)c1)Nc1cccs1	-24.9%	-6.0%	/	-33.3*	?
O=C(NCc1nc(-c2cccc(F)c2)c(-c2ccccn2)[nH]1)[C@@H]1C[C@@H](O)CN1	-2.9%	2.4%	-20.9%	-30.4*	-6.9%
CC(=O)Nc1cc(-c2cccnc2)nn1-c1ccccc1	-4.6%[87.6 µM]	1.0%[87.6 µM]	i	-5.0	/
COc1cccc2c1cc1c(=O)n(CC(=O)NCc3ccc(C)o3)nc(C)n12	8.1%	-7.5%	/	-29.8*	-3.8%
O=C(Cc1ccc(F)cc1)N1CCC2(CC1)CC(c1cccc(C(F)(F)F)c1)=NO2	/	/	/	6.8	/
COc1ccccc1CCNC(=O)CCc1c(C)c2cc3c(C)c(C)oc3cc2oc1=O	2.7%	-12.9%	/	-25.5*	-13.3%
O=C(Nc1cccnc1)c1cc(-c2ccccc2F)cc2c1OCCN2Cc1cccnc1	?	?	-7.0%[88.5 µM]	-49.2*	?
COc1ccc(C(=O)N(Cc2cc(OC)c(OC)c(OC)c2)CC2CCCO2)cc1 (stereo unspecified)	?	24.5%	/	-25.5*	5.4%
Cc1cccn2c3c(c(=O)nc12)C(c1cccc(F)c1)CC(=O)N3 (stereo unspecified)	22.7%	36.8%	/	-0.8	/
Clc1cccc(-c2ccc(CN3CCN(C4CCNC4)CC3)o2)c1 (stereo unspecified)	1.2%	43.2%	0.8%	-27.8*	-24.0%
COc1cccc(-c2ccc(C(=O)NCCNC(=O)c3ccccn3)cc2)c1	/	/	/	-12.3	/
COc1ccccc1N1CCN(C(=O)C(OC)c2ccccc2)CC1=O (stereo unspecified)	-1.3%	?	?	-25.7*	-16.4%
CN(Cc1ccc2nsnc2c1)C(=O)c1ccc(CCC(C)(C)O)cc1	-5.9%	-6.9%	3.1%	20.6	/
O=C(Nc1ccc(Cl)cc1)c1cc(-c2ccc[nH]2)n[nH]1	0.0%	48.6%	i	16.5	-0.3%
COc1ccc(NC(=O)C2CCN(C(=O)c3ncn4c3COC(c3ccccc3)C4)CC2)cc1 (stereo unspecified)	0.5%	84.5%	i	-30.5*	-12.6%
O=C(C1CCCN1C(=O)c1ccccc1Cl)N1CCC(c2nc3ccncc3[nH]2)C1 (stereo unspecified)	1.7%	-14.4%	i	7.8	/
COc1ccc(CN(Cc2ccco2)c2cnc(S(C)(=O)=O)nc2C(=O)Nc2ccc(C)cc2C)cc1	-1.2%	3.9%	/	-26.5*	-3.2%
Cn1cnnc1SCC(=O)Nc1cc(C(=O)O)cc(C(=O)O)c1	3.6%	?	/	-29.9*	-3.1%
